Potency data for 36 molecules are collected here from PubChem BioAssay (NCATS).

Results filed as inconclusive are left out. Active and inactive are the calls of the source. The call rests on the fitted dose curve.

A short description of experiment [1]: Primary qHTS for Huh7 cytotoxicity: counterscreen for inhibitors of MERS-S pseudotyped particle cell entry (AID 1479147).
Experiment [2] can be described thus: Primary qHTS for inhibitors of MERS-S pseudo-typed particle cell entry (AID 1479149; further: nearly all actives have a fitted effect of over 60% in size). (qHTS replaces the single test concentration by a dilution series.)
Experiment [3] in a line: Primary qHTS for Vero E6 cytotoxicity: counterscreen for inhibitors of SARS-S pseudo-typed particle cell entry (AID 1479150).
Experiment [4] in a line: Primary qHTS for inhibitors of SARS-S pseudo-typed particle cell entry (AID 1479145). Further: potency means the concentration at half of the fitted maximal effect; nearly all actives have a fitted effect of over 45% in size.
Experiment [5] can be described thus: Confirmatory qHTS for activators (rescue) of SARS-CoV-2 Cytopathic Effect (CPE) (AID 1508606). Further: nearly all actives have a fitted effect of over 70% in size. Further: potency means the concentration at half of the fitted maximal effect.
Experiment [6] can be described thus: Confirmatory qHTS for VERO E6 Cytotoxicity Assay: Counterscreen for SARS-CoV-2 CPE Assay (AID 1508605). Further: series mostly up to about 20 µM; nearly all actives have a fitted effect of over 60% in size.

For `N=C(N)c1ccc(OCCCCCOc2ccc(C(=N)N)cc2)cc1`, the Potency result in experiment [1] is “inactive”.
As to `C[C@]12CC[C@@H]3c4ccc(O)cc4C[C@@H](CCCCCCCCCS(=O)CCCC(F)(F)C(F)(F)F)[C@H]3[C@@H]1CC[C@@H]2O` (stereo partly drawn), the Potency result in experiment [1], in experiment [2] and in experiment [3] was “inactive” each time.
Regarding `CCCCS(=O)(=O)N[C@@H](Cc1ccc(OCCCCC2CCNCC2)cc1)C(=O)O`, the Potency result in experiment [1], in experiment [2] and in experiment [3] was “inactive” in each case.
`OCCN1CCN(CCCN2c3ccccc3Sc3ccc(Cl)cc32)CC1`: in experiment [4], the Potency was 14.1 µM (active). Further, the Potency entry in experiment [3] and in experiment [5] was “inactive” throughout.
Regarding `Nc1ccn([C@@H]2O[C@H](CO)[C@@H](O)C2(F)F)c(=O)n1`, the Potency in experiment [4] was 0.794 µM (active). The Potency entry in experiment [3] was “inactive”.
As to `CCOc1ccccc1OCCN[C@H](C)Cc1ccc(OC)c(S(N)(=O)=O)c1`, the Potency entry in experiment [1], in experiment [2] and in experiment [3] was “inactive” throughout.
Take `CC(C)NC[C@@H](O)COc1ccc(CC(N)=O)cc1`: the Potency entry in experiment [1], in experiment [2] and in experiment [3] was “inactive” in each case.
Regarding `COC(=O)CCc1ccc(OCC(O)CNC(C)C)cc1` (stereo not drawn), the Potency result in experiment [1], in experiment [2] and in experiment [3] was “inactive” throughout.
On to `C[C@H]1O[C@H](O[C@H]2[C@H](O)[C@@H](O)[C@@H](O[C@H]3[C@H](O)[C@@H](O)[C@H](O)O[C@@H]3CO)O[C@@H]2CO)[C@H](O)[C@@H](O)[C@@H]1N[C@H]1C=C(CO)[C@@H](O)[C@H](O)[C@H]1O`, for which the Potency result in experiment [1], in experiment [2] and in experiment [3] was “inactive” in each case.
As to `COc1cc(C(C)=O)ccc1OCCCN1CCC(c2noc3cc(F)ccc23)CC1`, the Potency in experiment [4] was 22.4 µM (active); in experiment [5], 11.2 µM (active). Also, the Potency entry in experiment [6] is “inactive”.
For `CCOC(=O)[C@H](CCc1ccccc1)N[C@@H](C)C(=O)N1Cc2cc(OC)c(OC)cc2C[C@H]1C(=O)O`, the Potency entry in experiment [1], in experiment [2] and in experiment [3] was “inactive” in each case.
Regarding `CS(=O)(=O)CCNCc1ccc(-c2ccc3ncnc(Nc4ccc(OCc5cccc(F)c5)c(Cl)c4)c3c2)o1`, the Potency entry in experiment [1], in experiment [2] and in experiment [3] was “inactive” throughout.
With `COc1nc(N)nc2c1ncn2[C@@H]1O[C@H](CO)[C@@H](O)[C@@H]1O`, the Potency result in experiment [1], in experiment [2] and in experiment [3] was “inactive” in each case.
For `COc1cc(NC(C)CCCN)c2ncccc2c1` (stereo not drawn), the Potency result in experiment [1], in experiment [2] and in experiment [3] was “inactive” in each case.
As to `C=C(c1ccc(C(=O)O)cc1)c1cc2c(cc1C)C(C)(C)CCC2(C)C`, the Potency result in experiment [1], in experiment [2] and in experiment [3] was “inactive” each time.
On to `CC1(C)S[C@@H]2[C@H](NC(=O)[C@H](N)c3ccccc3)C(=O)N2[C@H]1C(=O)O`, for which the Potency entry in experiment [1], in experiment [2] and in experiment [3] was “inactive” throughout.
Turning to `NC12CC3CC(CC(C3)C1)C2`, the Potency result in experiment [1], in experiment [2] and in experiment [3] was “inactive” throughout.
In the case of `CCC(C)(C)C(=O)O[C@H]1C[C@@H](C)C=C2C=C[C@H](C)[C@H](CC[C@@H]3C[C@@H](O)CC(=O)O3)[C@H]21`, the Potency entry in experiment [1] and in experiment [2] was “inactive” throughout.
`COc1cc2nc(N3CCN(C(=O)c4ccco4)CC3)nc(N)c2cc1OC`: the Potency entry in experiment [1] and in experiment [2] was “inactive” in each case.
In the case of `Cc1ccc(C(=O)c2cc(O)c(O)c([N+](=O)[O-])c2)cc1`, the Potency entry in experiment [1], in experiment [2] and in experiment [3] was “inactive” in each case.
As for `Cc1ccsc1C(=CCCN1CCC[C@@H](C(=O)O)C1)c1sccc1C`, the Potency entry in experiment [1], in experiment [2] and in experiment [3] was “inactive” throughout.
Turning to `CN(C)CCc1c[nH]c2ccc(C[C@H]3COC(=O)N3)cc12`, the Potency result in experiment [1], in experiment [2] and in experiment [3] was “inactive” in each case.
As to `CN(C)c1ccc(O)c2c1C[C@H]1C[C@H]3[C@H](N(C)C)C(=O)C(C(N)=O)=C(O)[C@@]3(O)C(=O)C1=C2O`, the Potency result in experiment [1], in experiment [2] and in experiment [3] was “inactive” throughout.
`CC(=O)O[C@@]12CO[C@@H]1C[C@H](O)[C@@]1(C)C(=O)[C@H](O)C3=C(C)[C@@H](OC(=O)[C@H](O)[C@@H](NC(=O)OC(C)(C)C)c4ccccc4)C[C@@](O)([C@@H](OC(=O)c4ccccc4)[C@H]21)C3(C)C`: the Potency entry in experiment [1], in experiment [2] and in experiment [3] was “inactive” each time.
Take `CCCC(=O)Nc1ccc(OCC(O)CNC(C)C)c(C(C)=O)c1` (stereo not drawn): the Potency result in experiment [1], in experiment [2] and in experiment [3] was “inactive” each time.
As to `NC(=O)N1c2ccccc2CC(=O)c2ccccc21`, the Potency result in experiment [1], in experiment [2] and in experiment [3] was “inactive” throughout.
With `COC(=O)C1=C(C)NC(C)=C(C(=O)OC(C)C)C1c1cccc2nonc12` (stereo not drawn), the Potency result in experiment [1], in experiment [2] and in experiment [3] was “inactive” in each case.
As to `Cc1ccnc2c1NC(=O)c1cccnc1N2C1CC1`, the Potency result in experiment [1], in experiment [2] and in experiment [3] was “inactive” each time.
For `COC(=O)N[C@H](C(=O)N[C@@H](Cc1ccccc1)[C@@H](O)CN(Cc1ccc(-c2ccccn2)cc1)NC(=O)[C@@H](NC(=O)OC)C(C)(C)C)C(C)(C)C`, the Potency result in experiment [1], in experiment [2] and in experiment [3] was “inactive” each time.
Take `Cc1ccccc1C(=O)Nc1ccc(C(=O)N2CCCC(O)c3cc(Cl)ccc32)c(C)c1` (stereo not drawn): the Potency entry in experiment [1], in experiment [2] and in experiment [3] was “inactive” in each case.
Take `CCC(=O)O[C@H]1[C@H](O[C@@H]2[C@@H](C)[C@H](O[C@H]3C[C@@](C)(OC)[C@@H](O)[C@H](C)O3)[C@@H](C)C(=O)O[C@H](CC)[C@@](C)(O)[C@H](O)[C@@H](C)C(=O)[C@H](C)C[C@@]2(C)O)O[C@H](C)C[C@@H]1N(C)C`: the Potency result in experiment [1], in experiment [2] and in experiment [3] was “inactive” in each case.
As for `CC(N)C12CC3CC(CC(C3)C1)C2` (stereo not drawn), the Potency entry in experiment [1], in experiment [2] and in experiment [3] was “inactive” each time.
For the molecule `O=C1[C@H](CC[C@H](O)c2ccc(F)cc2)[C@@H](c2ccc(O)cc2)N1c1ccc(F)cc1`, the Potency result in experiment [1], in experiment [2] and in experiment [3] was “inactive” throughout.
Turning to `CC(C)(C#N)c1cc(Cn2cncn2)cc(C(C)(C)C#N)c1`, the Potency result in experiment [1], in experiment [2] and in experiment [3] was “inactive” throughout.
As to `Cc1nccn1CC1CCc2c(c3ccccc3n2C)C1=O` (stereo not drawn), the Potency entry in experiment [1], in experiment [2] and in experiment [3] was “inactive” in each case.
For the molecule `OCCN1C[C@H](O)[C@@H](O)[C@H](O)[C@H]1CO`, the Potency entry in experiment [1], in experiment [2] and in experiment [3] was “inactive” in each case.
